# Assay results: PubChem BioAssay (NCATS)
# Records with an inconclusive call do not appear. Entries that show only a call come without a potency. The source made the active and inactive calls. Calls follow the shape of the dose curve; as a rule, active = well fitted inhibition curve with a large enough effect; inconclusive = small, poorly fitted or top-dose-only effect, or effect the other way; inactive = flat fitted curve, though single readings scatter.
# Biological target: ATP-dependent 6-phosphofructokinase (Trypanosoma brucei brucei) (UniProt O15648)
# Sequence (O15648 whole entry, looked up): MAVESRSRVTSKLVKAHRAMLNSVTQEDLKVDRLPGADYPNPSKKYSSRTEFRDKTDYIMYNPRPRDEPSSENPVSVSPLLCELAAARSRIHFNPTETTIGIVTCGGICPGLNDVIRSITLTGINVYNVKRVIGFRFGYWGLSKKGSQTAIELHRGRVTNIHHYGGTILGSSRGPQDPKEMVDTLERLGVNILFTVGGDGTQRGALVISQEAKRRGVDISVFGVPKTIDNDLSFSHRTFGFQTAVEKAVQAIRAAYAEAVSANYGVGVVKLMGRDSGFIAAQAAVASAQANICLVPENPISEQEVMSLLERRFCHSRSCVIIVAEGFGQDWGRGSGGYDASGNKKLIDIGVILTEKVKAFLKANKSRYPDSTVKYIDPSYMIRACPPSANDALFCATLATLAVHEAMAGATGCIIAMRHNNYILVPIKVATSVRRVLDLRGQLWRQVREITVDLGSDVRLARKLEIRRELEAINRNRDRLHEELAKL
# Assay: qHTS Assay to Find Inhibitors of T. brucei phosphofructokinase: hit validation (AID 492961);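 also: luminescence reports ADP formed as PFK phosphorylates fructose-6-phosphate with ATP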
# Conditions: T. brucei PFK, ADP-Glo luminescence; series mostly up to 51.4 µM
# In short: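 Inhibition of parasite PFK is measured as reduced ADP formation, quantified via luciferase after ATP depletion. Assay used 0.1 mM ATP, 0.5 mM F6P, 1.25 nM enzyme, 45 min incubation.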
row,Structure (SMILES),Potency
1,C[C@H](CCCC(C)(C)O)[C@H]1CC[C@H]2[C@@H]3CC=C4C[C@@H](O)CC[C@]4(C)[C@H]3CC[C@]12C,inactive
2,O=[N+]([O-])c1c(Cl)cccc1-c1c[nH]cc1Cl,inactive
3,O=C1NCCN1c1ncc([N+](=O)[O-])s1,inactive
4,O=c1n(CC2CO2)c(=O)n(CC2CO2)c(=O)n1CC1CO1 (stereo unspecified),inactive
5,COc1ccc(C[C@H](C)NC[C@@H](O)c2ccc(O)c(NC=O)c2)cc1,inactive
6,C[N+]1(C)[C@@H]2CC(OC(=O)C(O)(c3cccs3)c3cccs3)C[C@H]1[C@@H]1O[C@@H]12 (stereo partly specified),inactive
7,NCCN,inactive
8,CN1CCCC(CN2c3ccccc3Sc3ccccc32)C1 (stereo unspecified),inactive
9,CCCC(=O)O,inactive
10,CC(C)OC(=O)Nc1ccc2nc(-c3cscn3)[nH]c2c1,inactive
11,COc1ccc(/C=C/C(=O)O)cc1,inactive
12,Cc1ncc(C[n+]2csc(CCOP(=O)(O)O)c2C)c(N)n1,inactive
13,COc1ccc2c(=O)c(C)c(-c3ccccc3)oc2c1CN(C)C,inactive
14,CC/C=C\C/C=C\C/C=C\C/C=C\C/C=C\CCCC(=O)O,inactive
15,CCCCC[C@H](O)/C=C/[C@@H]1[C@H]2C/C(=C/CCCC(=O)O)O[C@H]2C[C@H]1O,inactive
16,CCOC(=O)Cc1ccc(-c2ccccc2)cc1,inactive
17,C[C@]12CCC(=O)C[C@@H]1CC[C@@H]1[C@@H]2CC[C@]2(C)C=CC[C@@H]12,inactive
18,O=P(O)(O)OP(=O)(O)OP(=O)(O)O,inactive

row,Structure (SMILES),Potency
1,Cc1c(Cl)cccc1Nc1ncccc1C(=O)O,inactive
2,Cc1cccc(C)c1NC(=O)NC1=CCCN1C,inactive
3,Cc1ccc(S(=O)(=O)O)cc1C,inactive
4,CO[C@H]1C[C@@H]2CC[C@@H](C)[C@@](O)(O2)C(=O)C(=O)N2CCCC[C@H]2C(=O)O[C@H]([C@H](C)C[C@@H]2CC[C@@H](OC(=O)C(C)(CO)CO)[C@H](OC)C2)CC(=O)[C@H](C)/C=C(\C)[C@@H](O)[C@@H](OC)C(=O)[C@H](C)C[C@H](C)/C=C/C=C/C=C/1C,inactive
5,O=C(O)c1ccc(NC(=O)[C@H](Cc2ccc(O)cc2)NC(=O)c2ccccc2)cc1,inactive
6,CCCCCCCCCCCCCCCCCC[N+](C)(C)CCC[Si](OC)(OC)OC,inactive
7,c1ccc2c(c1)OCC(CN1CCCCC1)O2 (stereo unspecified),inactive
8,Cc1c(C)c2c(c(C)c1OC(=O)CCC(=O)O)CC[C@@](C)(CCC[C@H](C)CCC[C@H](C)CCCC(C)C)O2,inactive
9,Cc1ccccn1,inactive
10,CC/C=C\C/C=C\C/C=C\C/C=C\C/C=C\C/C=C\CCC(=O)O,inactive
11,CCCCCCCCCCCCCC(=O)OCC(COP(=O)([O-])OCC[N+](C)(C)C)OC(=O)CCCCCCCCCCCCC (stereo unspecified),inactive
12,CC(CCc1ccc(O)cc1)NCC(O)c1ccc(O)cc1 (stereo unspecified),inactive
13,O=C(/C=C/c1cccc(F)c1)NC1CC1,inactive
14,CC1CCC(NC(=O)N(CCCl)N=O)CC1 (stereo unspecified),inactive
15,NC(=O)Oc1ccc(Cc2ccccc2)cc1,inactive
16,NC(=O)[C@@H]1CCCN1C(=O)[C@H](Cc1cnc[nH]1)NC(=O)[C@@H]1CCC(=O)N1,inactive
17,O=C(CCCCCCCCCCCCC1CCCC1)Nc1ccc(S(=O)(=O)c2ccc(NC(=O)CCCCCCCCCCCCC3CCCC3)cc2)cc1,inactive
18,CC(C)NCC(O)COc1ccccc1-n1cccc1 (stereo unspecified),inactive
